# Measurements published in PubChem BioAssay AID463173 (ICCB-Longwood Screening Facility, Harvard Medical School, 2010).
# The whole screen tested about 52,000 compounds, of which about 4,300 (8.3%) were called active. This is one part of a sample in which actives are shown more often than they occur. Unmarked numbers belong to inactive results. No stated cut-off is given here; in the data, active means survival mostly below about 52% (no sharp cut-off); inactive means mostly above about 56%.
# Tested on: DeltatarO mutant
# Assay: growth inhibition of S. aureus wild type versus tarO mutant, primary screen, teichoic acid synthesis inhibitors, RN4220, OD600 (AID 463173)
# Settings: OD600, 18 h, active compounds read low, concentration not given here
row,Compound,survival
1,Cc1ccc(Cn2cccc(C(=O)Nc3ccc4c(c3)OCCO4)c2=O)cc1,83%
2,Cc1ccc(-n2c(/C=C/c3cccc4ccccc34)nc3ccccc3c2=O)cc1,77%
3,CCOc1ccccc1NC(=O)c1cccn(Cc2ccccc2C)c1=O,70%
4,CCCCn1c(=O)c(C(=O)NC)c(O)c2ccccc21,99%
5,Cc1cccc(-n2c(/C=C/c3cccc4ccccc34)nc3ccccc3c2=O)c1,94%
6,CSc1ccc(/C=C/c2nc3ccccc3c(=O)n2-c2cccc(Cl)c2C)cc1,80%
7,Cc1[nH]c2c(C)cccc2c1CCN,37% (active)
8,O=C(Nc1ccc(Br)cc1C(=O)c1ccccc1Cl)c1ccccc1F,52%
9,Cc1ccccc1-n1c(/C=C/c2ccccc2F)nc2ccccc2c1=O,5% (active)
10,N#Cc1cc2c(nc1SCC(=O)Nc1cccc(F)c1)C1CCN2CC1,-4% (active)
11,O=C(Nc1ccc2c(c1)OCCO2)c1cccn(Cc2cccc(F)c2)c1=O,84%
12,Cc1ccc(-n2c(/C=C\c3ccc(F)cc3)nc3ccccc3c2=O)cc1Cl,90%
13,COc1ccc(C2(CN)CCOCC2)cc1,88%
14,CCOC(=O)CC1=C(C(=O)OCC)C2(C(=O)N(C)c3ccccc32)C(C#N)=C(N)O1 (configuration not stated),0% (active)
15,N#Cc1cc2c(nc1SCC(=O)Nc1ccc(F)c(Cl)c1)C1CCN2CC1,-2% (active)
16,Cc1ccc(-n2c(/C=C\c3ccc(F)c(F)c3)nc3ccccc3c2=O)c(C)c1,98%
17,CCN(CC)C(=O)c1ccc(NC(=O)CCn2nc(-c3ccc(C)cc3)c3ccccc3c2=O)cc1,61%
18,O=S1(=O)N(Cc2ccccc2)CCCN1Cc1cccc(Cl)c1,71%
19,Cc1ccccc1-n1c(/C=C/c2ccc(O)cc2)nc2ccccc2c1=O,35% (active)
20,Cc1cc(OCC(=O)N2CCN(CCc3ccncc3)CC2)cc(C)c1Cl,57% (active)
21,O=C(CNC1CCCCC1)N1CCC2(CC1)OCCO2,116%

row,Compound,survival
1,COc1cccc(-n2c(/C=C\c3ccc(Cl)cc3)nc3ccccc3c2=O)c1,30% (active)
2,COc1ccccc1-n1c(/C=C/c2ccccc2)nc2ccccc2c1=O,67%
3,CCOc1ccc(CN2C(=O)c3ccccc3Sc3ccc(C(=O)N4CCC5(CC4)OCCO5)cc32)cc1,74%
4,CCOc1ccc2nc(NC(=O)c3cccn(Cc4ccccc4)c3=O)sc2c1,94%
5,Cc1cccc(-c2nc(CN3C(=O)CN=C(c4ccccc4)c4ccccc43)c(C)o2)c1,-2% (active)
6,COc1ccc(-c2nc(CN3C(=O)CN=C(c4ccccc4Cl)c4cc(Cl)ccc43)c(C)o2)cc1OC,63%
7,Cc1ccc(NC(=O)Cn2cc(C(=O)c3ccccc3)c3ccccc32)cc1,122%
8,O=C(Nc1ccc(Cl)cc1C(=O)c1ccccc1)c1ccccc1Br,24% (active)
9,COc1ccccc1CNCCc1ccccc1,95%
10,CC(C)NCc1ccc2c(c1)OCO2,76%
11,Cc1ccc(NC(=O)N(Cc2ccc3c(c2)OCO3)C2CCN(Cc3ccccc3)CC2)cc1Cl,128%
12,CNC(=O)Oc1c(Cl)cc(Cl)cc1Cl,96%
13,COc1cccc(NC(=O)Cn2cc(C(=O)c3ccccc3)c3ccccc32)c1,47%
14,O=C(Nc1ccc(F)c([N+](=O)[O-])c1)c1cccn(Cc2ccccc2)c1=O,115%
15,Cc1cc(OCC(=O)N2CCN(CCc3ccncc3)CC2)ccc1Cl,49%
16,Nc1c(C(=O)Nc2ccc(Br)cc2F)sc2nc3c(cc12)N1CCC3CC1,132%
17,CCN(CC)C(=O)c1ccc(NC(=O)c2ccc(-c3nn(C)c(=O)c4ccccc34)cc2)cc1,68%
18,N#Cc1cccc(NC(=O)CSc2nc3c(cc2C#N)N2CCC3CC2)c1,88%
19,COc1cc(C(c2c(O)c3ccccc3oc2=O)c2c(C)n(C)n(-c3ccccc3)c2=O)ccc1O (configuration not stated),53%
20,O=C1/C(=C\c2cc3c(cc2Cl)OCO3)N2CCC1CC2,87%
21,Cc1ccc(-n2c(/C=C/c3cc(Br)cs3)nc3ccccc3c2=O)cc1,74%

row,Compound,survival
1,CSc1ncc(C(=O)Nc2ccc(Cl)cc2C(=O)c2ccccc2)c(C)n1,98%
2,CC(C)(C)c1ccc(C(=O)Nc2ccc(Cl)cc2C(=O)c2ccccc2)cc1,6% (active)
3,CCN1CCN(C(=O)COc2ccc(S(=O)(=O)N(C)Cc3ccccc3)cc2)CC1,87%
4,O=c1c2ccccc2nc(/C=C/c2ccccc2O)n1-c1ccc(Br)cc1,41% (active)
5,CCc1ccccc1NC(=O)c1cccn(Cc2ccccc2F)c1=O,47% (active)
6,COc1ccc(-c2nc(CN3C(=O)CN=C(c4ccccc4)c4ccccc43)c(C)o2)cc1OC,97%
7,COc1cc2[nH]c(=O)n(-c3ccc(C)cc3)c(=O)c2cc1OC,94%
8,Cc1cccnc1-n1c(C)nc2ccccc2c1=O,76%
9,CCOc1ccc2nc(NC(=O)c3cccn(Cc4ccccc4Cl)c3=O)sc2c1,87%
10,CCC(C(=O)Nc1ccccc1F)N1C(=O)CN=C(c2ccccc2)c2ccccc21 (configuration not stated),84%
11,COc1ccc(Br)cc1C1SCC(=O)Nc2c1c(C)nn2-c1ccccc1C (configuration not stated),43%
12,CCN(CC)C(=O)c1ccc(NC(=O)CCn2nc(-c3ccc(Cl)cc3)c3ccccc3c2=O)cc1,47% (active)
13,Cc1cccc(CSc2nc3c(cc2C#N)CN(C)CC3)c1,101%
14,Cc1c(C(c2ccc(Br)cc2)c2c(O)c3ccccc3oc2=O)c(=O)n(-c2ccccc2)n1C (configuration not stated),49% (active)
15,CN(C)c1ccc(NC(=O)c2sc3nc4c(cc3c2N)N2CCC4CC2)cc1,146%
16,CC(=O)OC1(c2ccccc2)CCN(C)C2CCCCC21 (configuration not stated),91%
17,c1cc(CN2CCNCC2)ccn1,105%
18,CC(=O)c1ccc(NC(=O)c2sc3nc4c(cc3c2N)N2CCC4CC2)cc1,98%
19,CN1CCN(c2csc3ccc(F)cc3c2=O)CC1,98%
20,COC(=O)c1ccccc1NC(=O)c1cccn(Cc2cccc(Cl)c2)c1=O,73%
